PMC4336329 (PLoS ONE, 2015)
Among all 310,000 compounds or so, about 14,000 (4.5%) showed an effect of 50% or more. The effect is printed as a negative number. Only a selection was taken, and strong results are over-represented in it overall.

Biological target: human ether-à-go-go-related gene (hERG) potassium channel (human, UniProt Q12809)
Test: primary screen, population patch clamp on CHO cells stably expressing hERG; higher = less effect of the substance
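Also: peak tail current of the secondary pulse compared with the same well before compound.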

Chain of human ether-à-go-go-related gene (hERG) potassium channel (Q12809 whole entry, looked up): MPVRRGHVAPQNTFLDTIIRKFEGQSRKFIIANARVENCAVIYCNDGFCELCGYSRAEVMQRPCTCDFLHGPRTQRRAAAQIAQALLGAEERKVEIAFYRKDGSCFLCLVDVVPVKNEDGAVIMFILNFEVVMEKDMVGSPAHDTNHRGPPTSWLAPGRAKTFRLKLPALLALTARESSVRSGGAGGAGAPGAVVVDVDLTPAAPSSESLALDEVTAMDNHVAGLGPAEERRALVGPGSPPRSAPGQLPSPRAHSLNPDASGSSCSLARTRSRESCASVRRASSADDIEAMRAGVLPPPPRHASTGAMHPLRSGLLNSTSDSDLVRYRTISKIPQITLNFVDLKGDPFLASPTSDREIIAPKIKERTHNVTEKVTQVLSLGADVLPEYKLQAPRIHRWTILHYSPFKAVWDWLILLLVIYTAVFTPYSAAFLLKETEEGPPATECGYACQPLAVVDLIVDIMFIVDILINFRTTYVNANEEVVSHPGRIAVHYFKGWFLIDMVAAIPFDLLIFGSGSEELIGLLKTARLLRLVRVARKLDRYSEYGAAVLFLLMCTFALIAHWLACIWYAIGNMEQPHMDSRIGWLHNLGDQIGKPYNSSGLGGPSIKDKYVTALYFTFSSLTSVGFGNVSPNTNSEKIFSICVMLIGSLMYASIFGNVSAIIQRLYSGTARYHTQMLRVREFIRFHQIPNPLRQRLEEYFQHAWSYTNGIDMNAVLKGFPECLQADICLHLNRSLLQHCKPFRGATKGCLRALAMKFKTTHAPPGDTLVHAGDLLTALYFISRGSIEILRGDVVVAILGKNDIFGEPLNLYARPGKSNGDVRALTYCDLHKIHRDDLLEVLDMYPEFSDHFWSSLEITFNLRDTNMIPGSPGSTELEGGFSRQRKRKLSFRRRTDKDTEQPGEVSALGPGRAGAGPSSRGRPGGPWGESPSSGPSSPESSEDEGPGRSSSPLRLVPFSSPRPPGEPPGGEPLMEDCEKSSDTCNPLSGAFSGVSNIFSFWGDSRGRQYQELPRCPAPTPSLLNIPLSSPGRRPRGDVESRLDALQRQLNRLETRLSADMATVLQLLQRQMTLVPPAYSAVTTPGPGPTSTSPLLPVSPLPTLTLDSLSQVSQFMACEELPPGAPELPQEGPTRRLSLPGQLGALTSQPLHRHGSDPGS

Row | SMILES | hERG current change (%, negative = inhibition) at 10uM [%]
1 | O=C(COc1ccccc1)N(Cc1nnc(-c2ccccc2Cl)o1)C1CC1 | -15
2 | CCCCN(CC)CCNC(=O)Cn1cnc2sc(C)c(S(=O)(=O)N3CCC(C)CC3)c2c1=O | -19.1
3 | CCOc1ccc(N2C=Nc3ccc(OCC)cc3C2)cc1 | -63.9
4 | CCc1noc(C)c1C(=O)NNC(=O)c1nn(C)c(=O)c2ccccc12 | -50.2
5 | Cc1ccc(-c2c[n+](CC(=O)c3cccs3)c3n2CCC3)cc1.[Br-] | 5.08
6 | CCC(C)NC(=O)c1ccc(C(=O)c2ccccc2)cc1 (centres unmarked) | 12.7
7 | CCN(CC)S(=O)(=O)c1ccc(O)c(NC(=O)c2cc(-c3cc(OC)c(OC)c(OC)c3)nc3ccccc23)c1 | -59.2
8 | COc1ccc(NC(=O)Nc2ncn(Cc3cccc(C(F)(F)F)c3)n2)cc1OC | -32.5
9 | COc1ccc(N2CCN(C(=O)COC(=O)Cc3cccc(OC)c3)CC2)cc1 | -20
10 | Cc1cc(C)c2c3c(oc2n1)C(=O)N(c1cccc(Cl)c1)CC(=O)N3 | 1.82
11 | CCOC(=O)c1nc2nc(C)c(Cl)c(=O)n2[nH]1 | 0.341
12 | O=C(NC(=S)Nc1ccccc1N1CCCC1)c1cccs1 | 7.27
13 | COc1ccc(C(CNC(=O)COc2c(C)cc(C)cc2C)N2CCOCC2)cc1 (centres unmarked) | -12.1
14 | CCN1CCCC1CNC(=O)c1cc2c(OC)cccc2[nH]1 (centres unmarked) | -20.8
15 | Cc1oc(-c2ccccc2)nc1C(=O)O | 17
16 | Cn1c(SCC(=O)c2ccccc2)nnc1C1COc2ccccc2O1 (centres unmarked) | -11.9
17 | O=C(N/C(=C\c1ccc([N+](=O)[O-])cc1)C(=O)N1CCCCC1)c1ccccc1 | -76.9
18 | c1ccc(-c2nnc(OCC3CCCO3)c3ccccc23)cc1 (centres unmarked) | -10.8
19 | COc1ccccc1N1CCN(CCCNC(=O)Nc2ccccc2)CC1 | -59.8
20 | Cc1noc(/C=C/N(C)C)c1S(=O)(=O)N1CCc2ccccc21 | -18.6
21 | COc1cc(OC)cc(C(=O)N2CCN(C3CCCCC3)CC2)c1.O=C(O)C(=O)O | -23.4
22 | O=C(NC(=S)N1CCN(c2ccc([N+](=O)[O-])cc2)CC1)c1ccccc1 | 0.58

Row | SMILES | hERG current change (%, negative = inhibition) at 10uM [%]
23 | CC(C)(C)N1C(=O)Cc2c1nc(N)c1c(N)nc(N3CCCCC3CO)c(C#N)c21 (centres unmarked) | -24.3
24 | Cc1nc(-n2nnc3ccccc32)c2c3c(sc2n1)CCCC3 | -50.1
25 | O=C(Nc1cc(C(=O)N2CCCC2)ccc1N1CCCC1)c1ccccc1 | -75.6
26 | Cc1cccc(NC(=S)N(CCN2CCOCC2)Cc2cc3cc4c(cc3[nH]c2=O)OCCO4)c1 | -3.3
27 | Cc1ccc(OCC(=O)OC(C)CN2CCCCC2)cc1.Cl (centres unmarked) | 12.2
28 | O=C(CSc1nc2[nH]ncc2c(=O)[nH]1)NCCc1ccccc1 | 26.9
29 | Cl.c1ccc(CSCc2cn3ccccc3n2)cc1 | 2.98
30 | Cn1cc(CN2CCCC(CNS(=O)(=O)c3cccc4cccnc34)C2)cn1 (centres unmarked) | 5.77
31 | Nc1[nH]c2cc([N+](=O)[O-])ccc2c1-c1ccccn1 | 20.1
32 | CCCSc1nc2c(c(=O)[nH]c(=O)n2C)n1C | 2.58
33 | S=C(NC1CCCCC1)N(CCc1nc2ccccc2[nH]1)C1CCCC1 | 4.83
34 | COc1ccc(CCNC(=O)COc2ccc(N(C)S(=O)(=O)c3ccc(C)cc3)cc2)cc1 | 6.95
35 | CCC(C)c1ccc(NC(=O)C2CC2)cc1 (centres unmarked) | 5.22
36 | COc1cc(C(=O)OCCCN2CCCN(CCCOC(=O)c3cc(OC)c(OC)c(OC)c3)CC2)cc(OC)c1OC.Cl | -67.8
37 | CS(=O)(=O)N1CCN(C(=O)c2cc(-c3ccccc3)nc3ccccc23)CC1 | -30.8
38 | Cc1cccc(C)c1NC(=O)CNC(=O)C(Cc1ccccc1)NC(=O)c1ccccc1 (centres unmarked) | 13.5
39 | COc1ccc(NC(=S)N2c3ccccc3CC2C)cc1OC (centres unmarked) | -5.96
40 | O=C(NNc1ccccn1)c1ccccc1CC[N+](=O)[O-] | 13.3
41 | Cc1ccc(/C=C/C(=O)NCCCN2CCN(CCCNC(=O)/C=C/c3ccc(C)o3)CC2)o1 | -78.3
42 | COc1cc(CNCCN2CCOCC2)ccc1OCc1c(Cl)cccc1Cl.Cl | -50.6
43 | CCCCOC(=O)Cn1c(=N)n(CCC)c2ccccc21.Cl | -31.5
44 | O=C(CNC(=O)c1ccc(Cl)cc1Cl)OCN1C(=O)c2ccccc2C1=O | 3.68
